Experimental data published in publication PMC5540273 (PLoS ONE, 2017).

What was measured:
Conditions in all cases: concentration: 1 μM, replicates: in singlicate; n = 1
PFTK1 = system: T1, PFTK1
T1 construct: gene CDK14

PHKG1 = system: PHKG1
PHKG2 = system: PHKG2
PIK3C2B = system: PIK3C2B
PIK3C2G = system: PIK3C2G
PIK3CA = system: PIK3CA
PIK3CB = system: PIK3CB
PIK3CD = system: PIK3CD
PIK3CG = system: PIK3CG
PIK4CB = system: T2, PIK4CB
T2 construct: gene PI4KB
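Further: KINOMEscan kinase panel screen.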

Row | Compound | %Inh (PFTK1) [%] | %Inh (PHKG1) [%] | %Inh (PHKG2) [%] | %Inh (PIK3C2B) [%] | %Inh (PIK3C2G) [%] | %Inh (PIK3CA) [%] | %Inh (PIK3CB) [%] | %Inh (PIK3CD) [%] | %Inh (PIK3CG) [%] | %Inh (PIK4CB) [%]
1 | CC(C)(C)n1cnc2c(N)ncnc21 [SKF-97359] | 0 | 14 | 24 | 0 | 0 | 0 | 0 | 0 | 0 | 25
2 | COc1cc(Nc2nccc(N3CCC(NC(=O)c4cccc(NC(C)=O)c4)C3)n2)cc(OC)c1OC (centres unmarked) [GSK1379754] | 18 | 7 | 3 | 100 | 0 | 99.9 | 0 | 0 | 99.9 | 0
3 | O=c1cc(N2CCOCC2)nc2n(Cc3cccc(C(F)(F)F)c3)ccn12 [GSK2297543] | 12 | 0 | 4 | 0 | 0 | 0 | 96.5 | 28 | 8 | 0
4 | O=C(NCCNc1ccnc(Nc2ccc(F)cc2)n1)c1cc2ccccc2s1 [GSK1379874] | 0 | 0 | 0 | 0 | 0 | 0 | 0 | 0 | 0 | 0
5 | NS(=O)(=O)c1cccc(-c2ccc3ncc(N4CCOCC4)nc3c2)c1 [GSK1535721] | 24 | 0 | 41 | 0 | 14 | 13 | 12 | 34 | 29 | 81
6 | NS(=O)(=O)c1cccc(-c2ccc3nccc(-c4cccc(S(N)(=O)=O)c4)c3c2)c1 [GW867253] | 0 | 0 | 5 | 58 | 52 | 38 | 24 | 39 | 88 | 99.1
7 | c1ccc(-c2cc(-c3c[nH]nc3-c3ccccn3)ccn2)cc1 [GW576604] | 39 | 0 | 0 | 0 | 0 | 0 | 0 | 0 | 0 | 0
8 | NCC(NC(=O)c1cc(-c2cn[nH]c2)c(-c2ccnc3[nH]ccc23)s1)c1ccccc1.O=C(O)C(F)(F)F.O=C(O)C(F)(F)F (centres unmarked) [GSK1325775] | 21 | 18 | 26 | 0 | 0 | 0 | 0 | 24 | 3 | 26
9 | COc1ccc(COc2cc(-n3cnc4ccccc43)sc2C(N)=O)cc1 [GSK1024304] | 0 | 0 | 0 | 0 | 0 | 0 | 100 | 0 | 0 | 0
10 | Cc1cccc(-c2nc(-c3ccc(S(C)(=O)=O)cc3)sc2-c2ccncc2)c1 | 0 | 0 | 0 | 0 | 49 | 20 | 1 | 25 | 10 | 0
11 | Cc1nnc(-c2ccc3occ(-c4ccc(C(C)O)cc4)c3c2)o1 (centres unmarked) | 1 | 9 | 16 | 18 | 23 | 9 | 18 | 0 | 25 | 0
12 | COc1ccc(S(=O)(=O)NC2CCN(c3cc(C)nc(Nc4cccc(C#N)c4)n3)CC2)cc1.O=C(O)C(F)(F)F [GSK1653539] | 11 | 0 | 9 | 12 | 0 | 6 | 100 | 0 | 33 | 0
13 | Cc1cccc(-c2nc(Nc3ccc4ncsc4c3)c3ccccc3n2)n1 [GW867588] | 0 | 0 | 0 | 0 | 10 | 0 | 0 | 30 | 0 | 28
14 | Cc1nnc(-c2ccc(C)c(-c3ccc(C(=O)Nc4ccc(NS(C)(=O)=O)cc4)cc3)c2)o1 [GW702865] | 14 | 2 | 0 | 0 | 0 | 0 | 0 | 10 | 0 | 0
15 | O=C(Nc1n[nH]c2cc(-c3cccc(F)c3)ccc12)C1CC1 [SB-735464] | 3 | 0 | 0 | 19 | 20 | 0 | 4 | 14 | 16 | 18
16 | CC(=O)Nc1ccc(COc2ccc(Nc3ccnc4cc(-c5ccccn5)ccc34)cc2)cc1.Cl [GW440148] | 25 | 0 | 0 | 0 | 0 | 2 | 100 | 7 | 14 | 16
17 | Nc1nccc(-c2c(-c3ccc(F)cc3)ncn2C2CCN(CC(F)(F)F)CC2)n1 [SB-236560] | 0 | 0 | 0 | 5 | 53 | 0 | 18 | 0 | 66 | 46
